Source: the supplement of paper PMC7184167
Counter-ions that a name gives are not always drawn.

Test system: replication-induced senescent mouse newborn dermal fibroblasts (NBF)
Assay: relative cell viability of senescent cells (fraction); higher = less killing of senescent cells
Settings: 1 µM; 3 days
Procedure: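 Replication-induced senescent newborn mouse skin fibroblasts (NBFs) in 24-well plates were treated with a Selleck FDA-approved drug library at 1 µM for 3 days.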

| SMILES | relative cell viability |
| --- | --- |
| O=C(O)CSCC(=O)NC1CCSC1=O (stereo not given) [Erdosteine] | 0.979 |
| CC(C(=O)O)c1ccc(-c2ccccc2)c(F)c1 (stereo not given) [Flurbiprofen] | 1.04 |
| O=C(O)c1ccc(-n2nc(-c3ccccc3O)nc2-c2ccccc2O)cc1 [Deferasirox] | 1.07 |
| CC(C)C[C@H](NC(=O)[C@@H](NC(=O)c1cccc(-c2ccccc2)n1)[C@@H](C)O)B(O)O | 1.1 |
| Nc1ccccc1NC(=O)c1ccc(CNc2nccc(-c3cccnc3)n2)cc1 [Mocetinostat (MGCD0103)] | 0.36 |
| CN1CCC(=C2c3ccccc3CCc3sccc32)CC1 [Pizotifen Malate] | 0.0212 |
| Clc1ccc(C(Cn2ccnc2)OCc2c(Cl)cccc2Cl)c(Cl)c1 (stereo not given) [Isoconazole nitrate] | 0.937 |
| CC(C)Cn1cnc2c(N)nc3ccccc3c21 [Imiquimod] | 0.273 |
| Clc1ccc2nsnc2c1NC1=NCCN1 [Tizanidine HCl] | 0.994 |
| COc1ccccc1OCC(O)CO (stereo not given) [Guaifenesin] | 1.12 |
| C[C@]12C=CC(=O)N[C@@H]1CC[C@@H]1[C@@H]2CC[C@]2(C)[C@@H](C(=O)Nc3cc(C(F)(F)F)ccc3C(F)(F)F)CC[C@@H]12 [Dutasteride] | 0.986 |
| CC(C)(C)c1cc(NC(=O)Nc2ccc(-c3cn4c(n3)sc3cc(OCCN5CCOCC5)ccc34)cc2)no1 [Quizartinib (AC220)] | 0.955 |
| COc1cc2c(Oc3ccc(NC(=O)C4(C(=O)Nc5ccc(F)cc5)CC4)cc3F)ccnc2cc1OCCCN1CCOCC1 | 0.757 |
| Clc1ccc(Nc2nnc(Cc3ccncc3)c3ccccc23)cc1 [Vatalanib (PTK787) 2HCl] | 0.741 |
| CCC[C@H](NC(=O)[C@@H]1[C@H]2CCC[C@H]2CN1C(=O)[C@@H](NC(=O)[C@@H](NC(=O)c1cnccn1)C1CCCCC1)C(C)(C)C)C(=O)C(=O)NC1CC1 [Telaprevir (VX-950)] | 0.411 |
| CC1(C)CCC(c2ccc(Cl)cc2)=C(CN2CCN(c3ccc(C(=O)NS(=O)(=O)c4ccc(N[C@H](CCN5CCOCC5)CSc5ccccc5)c(S(=O)(=O)C(F)(F)F)c4)cc3)CC2)C1 [Navitoclax (ABT-263)] | 1.04 |
| CO[C@H]1/C=C/O[C@@]2(C)Oc3c(C)c(O)c4c(O)c(c5c(nc6cc(C)ccn65)c4c3C2=O)NC(=O)/C(C)=C\C=C\[C@H](C)[C@H](O)[C@@H](C)[C@@H](O)[C@@H](C)[C@H](OC(C)=O)[C@@H]1C [Rifaximin] | 0.971 |
| CC(C)OC(=O)OCOP(=O)(CO[C@H](C)Cn1cnc2c(N)ncnc21)OCOC(=O)OC(C)C [Tenofovir Disoproxil Fumarate] | 0.84 |
| COc1cc2nccc(Oc3ccc(NC(=O)Nc4cc(C)on4)c(Cl)c3)c2cc1OC [Tivozanib (AV-951)] | 1.04 |
| C[C@]12CC[C@@H]3c4ccc(O)cc4CC[C@H]3[C@@H]1CC[C@@H]2O [Estradiol] | 1.13 |

| SMILES | relative cell viability |
| --- | --- |
| COC(=O)[C@@H]1CC2=CC(=O)CC[C@]2(C)[C@@]23O[C@@H]2C[C@@]2(C)[C@@H](CC[C@@]24CCC(=O)O4)[C@H]13 [Eplerenone] | 0.925 |
| Cc1cn([C@@H]2C[C@@H](O)[C@H](CO)O2)c(=O)[nH]c1=O [Telbivudine] | 1 |
| C[C@]1(O)C[C@@H](c2nc(-c3ccc4ccc(-c5ccccc5)nc4c3)c3c(N)nccn32)C1 [Linsitinib (OSI-906)] | 0.445 |
| C[C@@H]1CN(c2c(F)c(N)c3c(=O)c(C(=O)O)cn(C4CC4)c3c2F)C[C@H](C)N1 [Sparfloxacin] | 0.71 |
| CCOc1cc2ncc(C#N)c(Nc3ccc(F)c(Cl)c3)c2cc1NC(=O)/C=C/CN(C)C [Pelitinib (EKB-569)] | 1.01 |
| CCCC(CCC)C(=O)O [Divalproex Sodium] | 1.11 |
| C[C@@H](Oc1cc(-c2cnn(C3CCNCC3)c2)cnc1N)c1c(Cl)ccc(F)c1Cl | 0.71 |
| C[C@@H]1[C@H](O)[C@@H](C)/C=C/C=C/C=C/C=C/C=C/C=C/C=C/[C@H](O[C@@H]2O[C@H](C)[C@@H](O)[C@H](N)[C@@H]2O)C[C@@H]2O[C@](O)(C[C@@H](O)C[C@@H](O)[C@H](O)CC[C@@H](O)C[C@@H](O)CC(=O)O[C@H]1C)C[C@H](O)[C@H]2C(=O)O [Amphotericin B] | 0.766 |
| Nc1ccc(S(=O)(=O)Nc2ccccn2)cc1 [Sulfapyridine] | 0.951 |
| Cc1ccc(NC(=O)C2(c3ccc4c(c3)OC(F)(F)O4)CC2)nc1-c1cccc(C(=O)O)c1 [VX-809 (Lumacaftor)] | 0.838 |
| Clc1ccccc1C(c1ccccc1)(c1ccccc1)n1ccnc1 [Clotrimazole] | 1.01 |
| Cc1cnc(C(=O)NCCc2ccc(S(=O)(=O)NC(=O)NC3CCCCC3)cc2)cn1 [Glipizide] | 0.23 |
| Cc1ccc(Nc2nccc(N(C)c3ccc4c(C)n(C)nc4c3)n2)cc1S(N)(=O)=O | 1.05 |
| CC(C)OC(=O)C(C)(C)Oc1ccc(C(=O)c2ccc(Cl)cc2)cc1 [Fenofibrate] | 1.06 |
| C#Cc1cccc(Nc2ncnc3cc(OC)c(OCCCCCCC(=O)NO)cc23)c1 | 1.02 |
| COc1cc2nccc(Oc3ccc(NC(=O)C4(C(=O)Nc5ccc(F)cc5)CC4)cc3)c2cc1OC | 0.453 |
| CCCNC(C)C(=O)Nc1ccccc1C (stereo not given) [Prilocaine] | 0.827 |
| CC(=O)Nc1ccc(O)cc1 [Acetaminophen] | 0.803 |
| NC(=O)N1c2ccccc2C=Cc2ccccc21 [Carbamazepine] | 0.859 |
| CC(C)[C@H](O)C(=O)N[C@@H](C)C(=O)N[C@@H]1C(=O)N(C)CCc2ccccc21 | 0.981 |
